From PubChem BioAssay AID1903 (Southern Research Specialized Biocontainment Screening …, 2009) come the findings set out here.

Among all 310,000 compounds or so, about 1,200 (0.39%) were called active. The list is a sample of the results. Potency and affinity values are given separately. Values without a mark were called inactive. The rule behind the calls is not given here.

Usually inhibition stands for the relative decrease from the control value, in per cent.

Large T antigen (Simian virus 40), sequence (P03070 whole entry, looked up): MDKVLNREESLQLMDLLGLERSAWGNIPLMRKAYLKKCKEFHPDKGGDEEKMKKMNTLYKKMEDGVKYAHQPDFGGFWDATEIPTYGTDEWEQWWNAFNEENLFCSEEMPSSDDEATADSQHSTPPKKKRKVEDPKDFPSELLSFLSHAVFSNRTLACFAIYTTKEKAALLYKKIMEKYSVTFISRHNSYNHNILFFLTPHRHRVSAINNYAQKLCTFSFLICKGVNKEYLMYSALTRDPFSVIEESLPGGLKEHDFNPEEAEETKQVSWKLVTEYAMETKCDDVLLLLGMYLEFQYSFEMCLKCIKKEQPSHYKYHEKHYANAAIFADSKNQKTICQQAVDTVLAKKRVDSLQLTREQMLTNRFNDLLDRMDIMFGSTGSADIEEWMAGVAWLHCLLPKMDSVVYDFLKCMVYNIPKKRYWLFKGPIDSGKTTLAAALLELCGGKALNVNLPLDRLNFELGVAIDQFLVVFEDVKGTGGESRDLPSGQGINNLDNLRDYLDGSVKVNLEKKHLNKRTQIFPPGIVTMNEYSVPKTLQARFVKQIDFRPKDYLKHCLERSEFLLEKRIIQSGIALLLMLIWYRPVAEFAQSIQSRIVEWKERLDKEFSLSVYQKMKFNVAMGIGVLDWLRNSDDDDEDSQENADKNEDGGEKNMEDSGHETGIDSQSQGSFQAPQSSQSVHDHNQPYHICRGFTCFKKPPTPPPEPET

This assay concerns the target Large T antigen (Simian virus 40) (UniProt P03070). The experiment in a line: TAg ATPase/helicase activity blockers – biochemical (AID 1903). The following applies: SV40 large T antigen ATPase/helicase inhibition assay; at 20 µM; active compounds read high.
In the case of `O=C(CN1CCOCC1)NNC(=S)Nc1ccccc1`, the inhibition was 4.41%. The result for `CN(CC(=O)Nc1cccc(F)c1)C(=O)c1cccc(S(=O)(=O)N2CCN(c3ccccc3)CC2)c1` reads 6.82%; that for `O=[N+]([O-])C1=C(Nc2cccc3ccccc23)CS(=O)(=O)C1`, 0.61%; that for `Cc1ccc(NC2=C([N+](=O)[O-])CS(=O)(=O)C2)cc1`, 2.4%. The result for `Cc1ccc(/C=C2/NC(=O)N(Cc3ccccc3)C2=O)o1` reads 9.41%. With `COc1ccc(CN2C(=O)c3ccccc3C2=O)cc1`, the inhibition was 5.14%.

Consider `O=C1/C(=C/c2cccnc2)SC(=S)N1c1ccc(F)cc1`, for which the inhibition is 21.6%. Consider `Cc1ccc(/C=C2/NC(=O)N(Cc3ccc(Br)cc3)C2=O)o1`, for which the inhibition was 9.48%. Take `COC(=O)C1=C(C)N(Cc2ccc(OC)cc2)C(=O)/C1=C\c1ccco1`: the inhibition is 10.5%. In the case of `O=C1N/C(=C\c2ccsc2)C(=O)N1Cc1ccc(F)cc1`, the inhibition is 5.82%. As to `O=C1/C(=C\c2cccnc2)SC(=S)N1c1ccc(F)cc1`, the inhibition was 9.19%. The result for `O=C1N/C(=C/c2ccc(N3CCOCC3)cc2)C(=O)N1Cc1ccc(F)cc1` reads 3.08%. As for `COc1cccc(C(=O)COc2ccc(NC(=O)c3cccs3)cc2)c1`, the figure is -1.46%; as for `Cc1nn(-c2ccccc2)c(N)c1N=Nc1ccc(Cl)cc1`, 5.29%; as for `CC(=O)NCCCc1nc2ccccc2n1Cc1cc(C)ccc1C`, 2.29%. The result for `O=C(CCCN1C(=O)/C(=C\c2ccccc2)SC1=S)Nc1ccc(O)cc1C(=O)O` reads 11.7%; that for `O=C(CN1C(=O)/C(=C/c2ccccc2)SC1=S)NC1CCS(=O)(=O)C1` (stereo unspecified), 15.6%; that for `O=C(CCCN1C(=O)/C(=C/c2ccccc2)SC1=S)Nc1ccc(C(=O)O)c(O)c1`, 11.4%. In the case of `O=C(CCN1C(=O)/C(=C/c2cccs2)SC1=S)Nc1ccc(C(=O)O)c(O)c1`, the inhibition was 35%. For `COc1ccccc1/C=C1\SC(=S)N(CCC(=O)Nc2ccc(C(=O)O)c(O)c2)C1=O`, the inhibition is 22.1%. As for `O=C(CN1C(=O)/C(=C/c2ccccc2Cl)SC1=S)NC1CCS(=O)(=O)C1` (stereo unspecified), the figure is 14.6%; as for `O=C(CN1C(=O)S/C(=C\c2cccs2)C1=O)Nc1ccc(C(=O)O)c(O)c1`, 13.4%; as for `O=C(CCCN1C(=O)/C(=C\c2ccco2)SC1=S)Nc1ccc(O)cc1C(=O)O`, 83.1%. For `COC(=O)COc1ccc2occ(C(C)=O)c2c1`, the inhibition is -0.85%. With `COC(=O)c1[nH]c2ccc(F)cc2c1NC(=O)Nc1ccc(OC)cc1`, the inhibition is 11.4%.

As for `CN1CCN(C(=O)CSc2nnc(COc3ccccc3)o2)CC1`, the inhibition is 6.15%. On to `Cc1ccc2oc3nc(C)c(C(=O)Nc4cccc(C(F)(F)F)c4)cc3c(=O)c2c1`, for which the inhibition is 2.24%. The result for `Clc1ccc(/C=N/N2CCCCC2)cc1` reads 5.46%. The result for `Cc1cc(NC(=O)C(=O)c2c(C)[nH]c3ccccc23)no1` reads 3.99%; that for `CCOc1ccc2nc(NC(=O)CC3Oc4ccccc4NC3=O)sc2c1` (stereo unspecified), 7.51%. The result for `O=C(COC(=O)c1ccccc1SCC(=O)N1CCCC1)NC1CCCCC1` reads 7.38%; that for `CC1(C)CC(=O)C/C(=N/NC(=O)COc2ccc3ccccc3c2Br)C1`, 8.99%. For `C/C(CC(=O)Nc1ccc2c(c1)OCCO2)=N\NC(=O)Cc1ccccc1`, the inhibition was 9.69%.

Take `O=C(CCCN1C(=O)/C(=C/c2cccs2)SC1=S)Nc1ccc(O)c(C(=O)O)c1`: the inhibition was 29.5%. The result for `O=C(CCCN1C(=O)/C(=C\c2ccco2)SC1=S)Nc1ccc2ccccc2c1` reads 18.2%. The result for `CCN(C(=O)C(C)N1C(=O)/C(=C/c2ccco2)SC1=S)C1CCS(=O)(=O)C1` (stereo unspecified) reads 33.8%.

For `CC(C(=O)Nc1ccc(O)cc1C(=O)O)N1C(=O)/C(=C\c2cccs2)SC1=S` (stereo unspecified), the inhibition is 38.1%. As for `Cc1ccc2nc(N3CCN(c4ccccc4)CC3)c(C=O)c(=O)n2c1`, the figure is 3.59%. In the case of `CCn1cc(S(=O)(=O)CC(=O)N2CCc3ccccc32)c2ccccc21`, the inhibition is 16.3%.

For the compound `COCC(C)n1c(SCc2nc(N)nc(Nc3ccccc3C)n2)nc2ccccc2c1=O` (stereo unspecified), the inhibition is 23%. As for `COc1cccc(/C=C2\C(=O)N(c3cccc(C)c3)C(=O)c3ccccc32)c1`, the figure is 11%; as for `COc1cccc(N2C(=O)/C(=C\c3cccs3)NC2=S)c1`, 24%. As for `COc1cccc(NCc2ccc([N+](=O)[O-])s2)c1`, the inhibition was 20.9%. As for `COc1cccc(/C=C2/C(=O)NN(c3ccccc3)C2=O)c1`, the figure is 26.6%; as for `COc1ccc(NC(=O)CCNC(=O)c2ccco2)cc1OC`, 0.95%. As for `O=C(O)C1CCCN1C(=O)Nc1ccccc1` (stereo unspecified), the figure is 4.07%; as for `CN1CCN(CC(=O)O)CC1`, 17.9%; as for `COc1ccc2c(c1)[nH]c1c(=O)n(CCC3=CCCCC3)cnc12`, 9.61%. Consider `CCOC(=O)N1CCC(Nc2ccc(N3C(=O)C4CCCCC4C3=O)cc2[N+](=O)[O-])CC1` (stereo unspecified), for which the inhibition is 10.6%.

As for `COc1ccc(C(=O)CCc2ccccc2)c(O)c1`, the inhibition is 7.01%. As for `COC(=O)CCc1ccc(O)cc1`, the figure is 4.8%; as for `Cc1ccsc1CNC(=O)c1c(-c2ccccc2)noc1C`, 2.94%; as for `O=C1CNC(=S)N1CCCc1ccccc1`, 5.18%. The result for `O=C1CNC(=S)N1CCc1ccc(Cl)cc1` reads 6.29%; that for `COc1ccc(-c2cc(C(F)(F)F)nc(SCC(=O)NCCCN3CCOCC3)n2)cc1`, 9.25%. The result for `Cc1ccc(N2CC3=C(C2=O)C(c2ccccc2)NC(=O)N3C)cc1` (stereo unspecified) reads 5.38%; that for `CN1C(=O)NC(c2ccc(O)cc2)C2=C1CN(c1ccccc1)C2=O` (stereo unspecified), 6.82%; that for `CSc1nnc2n(-c3ccc(C)cc3)c(=O)c3c4c(sc3n12)COC(C(C)C)C4` (stereo unspecified), 10.7%. For `Cc1nnc2n(-c3ccccc3)c(=O)c3c4c(sc3n12)COC(C(C)C)C4` (stereo unspecified), the inhibition is 5.27%. As for `CN1CCc2c(sc3c2c(=O)n(-c2ccccc2)c2n[nH]c(=S)n32)C1`, the figure is 25.6%; as for `Cc1nnc2n(Cc3ccccc3)c(=O)c3c4c(sc3n12)COC(C(C)C)C4` (stereo unspecified), 7.22%; as for `O=C(O)c1nn2c(c1Br)NC(c1ccccc1)CC2C(F)(F)F` (stereo unspecified), 3.96%.

`COc1ccc(C(=O)NNC(=O)C2CCCN(C3CC(=O)N(c4ccccc4)C3=O)C2)cc1` (stereo unspecified): the inhibition was 9.48%.

As to `C/C(=N/NC(=O)NC12CC3CC(CC(C3)C1)C2)c1ccccc1`, the inhibition is 6.61%. Take `Cc1ccc(NCC(O)Cn2cnc3c2c(=O)n(C)c(=O)n3C)cc1` (stereo unspecified): the inhibition was 16.6%. For `Cn1c(=O)c2c(ncn2CC(O)CNc2ccc(F)cc2)n(C)c1=O` (stereo unspecified), the inhibition is 5.3%. Turning to `CCOC(=O)C1CCN(C(=S)Nc2ccccc2)CC1`, the inhibition is 11.3%. For the compound `Cc1c(C(=O)OCC(C)C)[nH]c2c1C(=O)CC(c1cccs1)C2` (stereo unspecified), the inhibition was 22.8%.

On to `CCOC(=O)C1=C(C)NC(c2cccs2)C(=O)N1` (stereo unspecified), for which the inhibition was 6.75%.

Take `COc1ccccc1N/N=C/c1ccc2c(c1)OCO2`: the inhibition was 5.16%.

On to `CCN(CC)C(=O)Nc1ccccc1C`, for which the inhibition was 3.88%. `COc1ccccc1-c1cn[nH]c1-c1ccc(O)cc1O`: the inhibition was 36.1%. On to `COc1ccc(-c2cn[nH]c2-c2ccc(O)cc2O)cc1`, for which the inhibition is 25.6%.

`CC/C(=N/O)C(=O)c1ccc(Br)cc1`: the inhibition was 8.42%.

Consider `Cc1ccccc1NC(=O)COC(=O)/C=C/c1cccc(C(F)(F)F)c1`, for which the inhibition is 3.86%. Consider `O=[N+]([O-])c1cc(S(=O)(=O)NC2=NCCCCC2)ccc1Cl`, for which the inhibition was 6.57%. As for `O=C(N=Nc1ccc(NOC(=O)c2ccccc2Br)cc1)c1ccccc1O`, the figure is 11.6%; as for `O=Nc1ccc(NOC(=O)c2ccccc2)cc1`, 19.7%; as for `CCc1ccccc1N1CC(C(=O)O)CC1=O` (stereo unspecified), -0.59%. As for `O=C(O)C1CCN(C(=O)c2cccc3ccccc23)CC1`, the inhibition was 4.64%.

Take `Cc1cc(N2CCOCC2)nc2ccc(NC(=S)NC(C)C)cc12`: the inhibition is 4.55%. As to `COc1ccc(NC(=O)/C=C/c2cc(OC)c(OC)c(OC)c2)cn1`, the inhibition is 7.41%.

Turning to `CS(=O)(=O)N(CC(=O)NC1CC1)C1CCCCC1`, the inhibition was 7.67%. As for `Cc1csc(-c2cnn(-c3ccccc3)c2NC(=O)c2cccc(C(F)(F)F)c2)n1`, the figure is 0.685%.

For `O=S(=O)(c1ccc(N2CCOCC2)c(Cl)c1)N1CCOCC1`, the inhibition is 7.49%. With `N#Cc1cc(S(=O)(=O)N2CCOCC2)ccc1N1CCOCC1`, the inhibition is 7.94%. Turning to `Cc1ccc(C)n1-c1cc(S(=O)(=O)N2CCOCC2)ccc1N1CCCC1`, the inhibition was 1.24%.

`O=[N+]([O-])c1cc(S(=O)(=O)N2CCOCC2)ccc1N1CCCC1`: the inhibition is -2.39%. As to `CCSC1=C(C#N)C(c2cccc(Br)c2)CC(=O)N1` (stereo unspecified), the inhibition was 1.17%. As for `CCOC(=O)c1[nH]c2ccc(OC)cc2c1N=CN(C)C`, the figure is 16.9%; as for `CCn1nnnc1SCC(=O)Nc1cccc(NC(C)=O)c1`, 0.63%; as for `Cc1ccc2nccc(C(=O)N3CCCC(Nc4ccc(F)cc4)C3)c2c1` (stereo unspecified), 14%. Take `Cc1ccc(-c2noc(C3CCCN(C(=O)c4ccccc4Br)C3)n2)o1` (stereo unspecified): the inhibition is 15.6%. As for `CC(=O)Nc1ccc(NC(=O)C2CC(=O)N(Cc3ccccc3)C2)cc1` (stereo unspecified), the figure is 27.7%; as for `O=C(Nc1ccccc1)C1CC(=O)N(Cc2ccccc2)C1` (stereo unspecified), 27.5%.

For `COc1ccc2nc(N3C(=O)CC(Cc4cc(C)cc(C)c4)C3=O)sc2c1` (stereo unspecified), the inhibition was -1.29%.
